Results on five compounds are retold here after PubChem BioAssay (NCI).

Holding throughout (test): NCI-60 one-dose screen, 48 h (100 = growth as untreated, 0 = no growth, -100 = all killed)
One experiment deals with SK-MEL-2 melanoma. The conditions noted are these: 10 µM unless noted.
The test system of the next experiment is EKVX NSCLC. As to conditions: 10 µM.
The next experiment has as its system SN12C renal. As to conditions: 10 µM unless noted.
The next experiment relates to UO-31 renal. The conditions noted are these: 10 µM unless noted.
Another experiment deals with TK-10 renal. The conditions noted are these: 10 µM unless noted.
Another experiment relates to ACHN renal. The conditions noted are these: 10 µM unless noted.
Another experiment deals with CAKI-1 renal. The conditions noted are these: 10 µM unless noted.
The next experiment deals with A498 renal. The conditions noted are these: 10 µM unless noted.
In a further experiment the test system is CCRF-CEM leukemia. The conditions noted are these: 10 µM.
In a further experiment the test system is MOLT-4 leukemia. The conditions noted are these: 10 µM unless noted.
For the next experiment, the system named is SR leukemia. The conditions noted are these: 10 µM unless noted.
The test system of a further experiment is OVCAR-8 ovarian. The conditions noted are these: 10 µM unless noted.
The next experiment concerns OVCAR-5 ovarian. The conditions noted are these: 10 µM unless noted.
The next experiment concerns SK-OV-3 ovarian. As to conditions: 10 µM unless noted.
Another experiment concerns IGROV1 ovarian. The conditions noted are these: 10 µM unless noted.
The subject of a further experiment is OVCAR-3 ovarian. The conditions noted are these: 10 µM unless noted.
For the next experiment, the system named is NCI/ADR-RES ovarian. As to conditions: 10 µM unless noted.
A further experiment relates to OVCAR-4 ovarian. The conditions noted are these: 10 µM unless noted.
Another experiment concerns HS 578T breast. As to conditions: 10 µM unless noted.
In another experiment the test system is RPMI-8226 leukemia. As to conditions: 10 µM unless noted.

SMILES strings stand for the structures. “And” between values parts separate entries of the source, which are not always exact repeats. Equal entries are not always repeated. The panel holds about 83,000 compounds, 20% with a hit somewhere; the sample as a whole holds those more often.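 Compound tested at a single concentration for 48 hours in 96-well plates; a percent growth value below 10 was scored as active.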 The source made the active and inactive calls.

As for `C#CCOC(=O)Nc1ccccc1`, the growth was 109% (inactive) with SK-MEL-2 melanoma; 99.1% (inactive) with EKVX NSCLC; 101% (inactive) in the experiment on SN12C renal; 97.7% (inactive) in the experiment on UO-31 renal; 103% (inactive) in the experiment on TK-10 renal; 114% (inactive) in the experiment on ACHN renal. For the same compound, the growth in the experiment with CAKI-1 renal is 98% (inactive); in the experiment with A498 renal it was 75.2% (inactive); in the experiment on CCRF-CEM leukemia it was 112% (inactive); in the experiment with MOLT-4 leukemia it was 104% (inactive); with SR leukemia it was 111% (inactive); with OVCAR-8 ovarian it was 103% (inactive). For the same compound, the growth in the experiment on OVCAR-5 ovarian is 95.8% (inactive); in the experiment on SK-OV-3 ovarian, 109% (inactive); in the experiment with IGROV1 ovarian, 109% (inactive); with OVCAR-3 ovarian, 115% (inactive); with NCI/ADR-RES ovarian it was 104% (inactive).
For the compound `O=C1CSC2=NCCN12`, the growth in the experiment with SK-MEL-2 melanoma is 89% (inactive); with EKVX NSCLC, 99% (inactive) and 64.7% (inactive); with SN12C renal it was 106% (inactive) and 93.2% (inactive); with UO-31 renal, 84.6% (inactive) and 90.1% (inactive); in the experiment with TK-10 renal it was 101% (inactive) and 106% (inactive); with ACHN renal, 98.1% (inactive) and 103% (inactive). For the same compound, the growth in the experiment with CAKI-1 renal was 95.6% (inactive); with A498 renal, 92.8% (inactive) and 99.7% (inactive); with CCRF-CEM leukemia, 102% (inactive) and 88.1% (inactive); in the experiment with MOLT-4 leukemia, 106% (inactive) and 67.1% (inactive); with SR leukemia it was 98.3% (inactive) and 49.5% (inactive); in the experiment on OVCAR-8 ovarian, 96.4% (inactive) and 107% (inactive). The growth with OVCAR-5 ovarian is 116% (inactive) and 96.7% (inactive); in the experiment with OVCAR-4 ovarian it was 93.9% (inactive) and 94.2% (inactive); with IGROV1 ovarian, 106% (inactive) and 101% (inactive); in the experiment with OVCAR-3 ovarian it was 102% (inactive) and 122% (inactive); in the experiment on HS 578T breast it was 88.1% (inactive) and 92.9% (inactive); in the experiment with NCI/ADR-RES ovarian it was 94.9% (inactive) and 102% (inactive).
Regarding `CC(C)NCC(O)c1ccc(O)c(O)c1` (stereo not given), the growth in the experiment on SK-MEL-2 melanoma was 110% (inactive) and 240% (inactive); with EKVX NSCLC, 104% (inactive) and 85% (inactive) and 91.2% (inactive); in the experiment on SN12C renal it was 76.5% (inactive) and 91.4% (inactive) and 92.8% (inactive); in the experiment with UO-31 renal, 82.6% (inactive) and 106% (inactive) and 76.1% (inactive); in the experiment on TK-10 renal, 92.5% (inactive) and 87.4% (inactive); in the experiment with ACHN renal, 89.6% (inactive) and 104% (inactive). Further, the growth in the experiment on CAKI-1 renal is 93.6% (inactive) and 83.6% (inactive); in the experiment with A498 renal, 95.8% (inactive) and 119% (inactive) and 78.3% (inactive); in the experiment with CCRF-CEM leukemia, 90.8% (inactive) and 100% (inactive) and 103% (inactive); with MOLT-4 leukemia it was 98.5% (inactive) and 95.2% (inactive) and 98.8% (inactive); with SR leukemia, 87.9% (inactive) and 95.3% (inactive); with RPMI-8226 leukemia, 96.6% (inactive) and 99.6% (inactive). Further, the growth was 94.8% (inactive) and 131% (inactive) and 91.7% (inactive) in the experiment with OVCAR-8 ovarian; 89.2% (inactive) and 92.6% (inactive) and 86.9% (inactive) with OVCAR-5 ovarian; 96.4% (inactive) and 101% (inactive) in the experiment on IGROV1 ovarian; 113% (inactive) and 102% (inactive) and 108% (inactive) with OVCAR-3 ovarian; 96.3% (inactive) and 102% (inactive) and 93.8% (inactive) with NCI/ADR-RES ovarian.
On to `O=C1C=C(Nc2ccccc2)c2ccccc2C1=O`, for which the growth with SK-MEL-2 melanoma was 101% (inactive); in the experiment on EKVX NSCLC, 99.8% (inactive); in the experiment on SN12C renal it was 20.9% (inactive) and 93.6% (inactive); with UO-31 renal, 65.1% (inactive) and 79.9% (inactive); with TK-10 renal it was 149% (inactive) and 136% (inactive); in the experiment with ACHN renal, 30.1% (inactive) and 92.8% (inactive). For the same compound, the growth in the experiment on CAKI-1 renal was 55.9% (inactive) and 98.1% (inactive); in the experiment on A498 renal, 87% (inactive) and 113% (inactive); in the experiment on CCRF-CEM leukemia it was 65.8% (inactive) and 94.4% (inactive); with MOLT-4 leukemia it was 72.7% (inactive) and 87% (inactive); with SR leukemia, 84.5% (inactive); in the experiment on OVCAR-8 ovarian, 31.7% (inactive) and 94.3% (inactive). Moreover, the growth in the experiment with OVCAR-5 ovarian is 90.2% (inactive) and 109% (inactive); in the experiment with OVCAR-4 ovarian, 44.4% (inactive) and 82.5% (inactive); in the experiment on SK-OV-3 ovarian, 108% (inactive) and 90.9% (inactive); in the experiment with IGROV1 ovarian, 65.5% (inactive) and 85.3% (inactive); with OVCAR-3 ovarian, 6.63% (active) and 35.4% (inactive); with NCI/ADR-RES ovarian, 25.1% (inactive) and 91.4% (inactive).
Turning to `CCCCOC(=O)/C=C\C(=O)NC(N)=O`, the growth is 111% (inactive) in the experiment with SK-MEL-2 melanoma; 95% (inactive) in the experiment on EKVX NSCLC; 87.2% (inactive) in the experiment on SN12C renal; 31% (inactive) in the experiment with UO-31 renal; 119% (inactive) in the experiment on TK-10 renal; 61.3% (inactive) in the experiment on ACHN renal. In addition, the growth in the experiment with CAKI-1 renal is -58% (active); in the experiment with A498 renal, 106% (inactive); in the experiment with CCRF-CEM leukemia, 75.2% (inactive); in the experiment with MOLT-4 leukemia, 65.4% (inactive); with SR leukemia, -22.3% (active); in the experiment with RPMI-8226 leukemia it was 39.5% (inactive). The growth in the experiment on OVCAR-8 ovarian was 71.1% (inactive); in the experiment with OVCAR-5 ovarian, 93.1% (inactive); with OVCAR-4 ovarian it was 93.4% (inactive); in the experiment with SK-OV-3 ovarian, 111% (inactive); in the experiment with IGROV1 ovarian it was 74.1% (inactive); with OVCAR-3 ovarian, 87.7% (inactive). The growth with HS 578T breast was 99.1% (inactive); in the experiment with NCI/ADR-RES ovarian, 90.8% (inactive).
